# Experimental data taken from PubChem BioAssay (EPA / NIEHS).
# Values joined by “and” are separate entries in the source; they are usually repeats but may differ in a detail not shown here. Equal values may be shown once. Results filed as inconclusive are left out. More than one record can exist for a structure, and the calls need not agree. Active and inactive are the calls of the source. Rule for the calls: active = hit-call score of the fitted dose curve at least 0.9, where 1 is the maximum; inconclusive = response in the unintended direction; inactive = score below 0.9.
# Assays:
# [1] = target: Neuropeptide Y receptor type 2 (Homo sapiens) (UniProt P49146); test: NVS_GPCR_hNPY2: NovaScreen (NVS) G Protein-Coupled Receptor Assay for human Neuropeptide Receptor Y2 (NPY2) (AID 2283277)
# How it was run: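 Radioligand binding on membranes extracted from SK-N-MC cells, cell-free, read 1 h after dosing by filter-based scintillation counting. Loss of signal vs DMSO. Primary screen in duplicate at 25 uM; actives followed up in concentration-response up to 50 uM.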
# [2] = target: Muscarinic acetylcholine receptor M1 (Homo sapiens) (UniProt P11229); test: NVS_GPCR_hM1: NovaScreen (NVS) G Protein-Coupled Receptor Assay for human Muscarinic, M1 Receptor (AID 2283270)
# How it was run: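 Cell-free radioligand displacement using membrane protein extracted from CHO cells, read by filter-based scintillation counting 1 h after dosing. Loss of bound signal fitted versus DMSO; primary screen single concentration 25 uM in duplicate, actives followed by concentration series.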
# [3] = tested on: rabbit Platelet Activating Factor Receptor (PAF), gene 100354046; test: NVS_GPCR_rabPAF: NovaScreen (NVS) G Protein-Coupled Receptor Assay for rabbit Platelet Activating Factor Receptor (PAF) (AID 2283287)
# How it was run: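 Rabbit platelet membrane preparation; radioligand displacement read by filter-based scintillation counting 1 h after dosing, loss of signal versus DMSO. Primary screen in duplicate at 25 uM, actives followed up in concentration series.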
# [4] = target: D(1A) dopamine receptor (Homo sapiens) (UniProt P21728); test: NVS_GPCR_hDRD1: NovaScreen (NVS) G Protein-Coupled Receptor Assay for human Dopamine Receptor D1 (DRD1) (AID 2283269)
# How it was run: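 Extracted HEK293 DRD1 is incubated 1 h with compound and a tritiated or iodinated radioligand, then filtered and counted. Screening runs 25 uM in duplicate with on-plate positive and negative controls.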
# [5] = target: human Muscarinic, M4 Receptor, CHRM4 (gene 1132) (UniProt P08173); test: NVS_GPCR_hM4: NovaScreen (NVS) G Protein-Coupled Receptor Assay for human Muscarinic, M4 Receptor (AID 2283274)
# How it was run: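 Cell-free radioligand displacement using CHO-derived human M4 receptor protein, 1 h after dosing; bound radioactivity by filtration and scintillation counting. Primary screen single 25 uM duplicate, actives followed in concentration series.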
# [6] = target: human Neurokinin, NK2 Receptor, TACR2 (gene 6865) (UniProt P21452); test: NVS_GPCR_hNK2: NovaScreen (NVS) G Protein-Coupled Receptor Assay for human Neurokinin, NK2 Receptor (AID 2283278);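 note: actives reduce bound radioligand signal relative to DMSO baseline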
# How it was run: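 Test chemicals displace a radioligand from receptor prepared from CHO cells in a cell-free format, read after 4 hours by scintillation counting on filters. Screening starts at 25 uM in duplicate, and active chemicals then go to concentration series.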
# [7] = target: human Opioid Receptor Delta 1 (Opiate D1), OPRD1 (gene 4985) (UniProt P41143); test: NVS_GPCR_hOpiate_D1: NovaScreen (NVS) G Protein-Coupled Receptor Assay for human Opioid Receptor Delta 1 (Opiate D1) (AID 2283280)
# How it was run: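 Radioligand displacement on membranes from CHO cells expressing the receptor, read by filter scintillation counting 1 h after dosing. Duplicate single-point screen at 25 uM, then concentration series for actives; loss of signal versus DMSO.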
# [8] = target: mouse Cholecystokinin, CCK1 Receptor (CCKA), Cckar (gene 12425) (UniProt O08786); test: NVS_GPCR_mCCKAPeripheral: NovaScreen (NVS) G Protein-Coupled Receptor Assay for mouse Cholecystokinin, CCK1 Receptor (CCKA) (AID 2283285)
# How it was run: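 Radioligand competitive displacement on mouse pancreatic membranes, 2 h incubation; filter-based scintillation counting, loss of signal versus DMSO. Single-concentration screen at 25 uM in duplicate, actives retested in concentration-response up to 50 uM.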
# [9] = target: Muscarinic acetylcholine receptor M3 (Homo sapiens) (UniProt P20309); test: NVS_GPCR_hM3: NovaScreen (NVS) G Protein-Coupled Receptor Assay for human Muscarinic, M3 Receptor (AID 2283272)
# How it was run: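 Radioligand displacement binding on human M3 receptor in CHO-derived membranes, 1 h incubation, filter-based scintillation counting. Primary screen in duplicate at 25 uM; actives followed up in concentration series; loss of signal versus DMSO.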
# [10] = target: human Leukotriene B4 Receptor 1 (LTB4-BLT1), LTB4R (gene 1241) (UniProt Q15722); test: NVS_GPCR_hLTB4_BLT1: NovaScreen (NVS) G Protein-Coupled Receptor Assay for human Leukotriene B4 Receptor 1 (LTB4-BLT1) (AID 2283271)
# How it was run: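 Radioligand displacement binding on receptor extracted from human neutrophils, cell-free, 1 h after dosing; filter-based scintillation counting. Primary screen in duplicate at 25 uM, actives retested in concentration-response up to 50 uM; loss of signal versus DMSO.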
# [11] = target: human Thromboxane A2 Receptor (TXA2), TBXA2R (gene 6915) (UniProt P21731); test: NVS_GPCR_hTXA2: NovaScreen (NVS) G Protein-Coupled Receptor Assay for human Thromboxane A2 Receptor (TXA2) (AID 2283282);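 note: actives reduce bound radioligand signal relative to DMSO baseline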
# How it was run: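 Cell-free radioligand binding with human platelet-derived receptor; 1 h after dosing, filter-based scintillation counting, loss of signal vs DMSO. Primary screen in duplicate at 25 uM.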
# [12] = target: Muscarinic acetylcholine receptor M2 (Homo sapiens) (UniProt P08172); test: NVS_GPCR_hM2: NovaScreen (NVS) G Protein-Coupled Receptor Assay for human Muscarinic, M2 Receptor (AID 2283273)
# How it was run: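 CHO membrane prep, radioligand + test compound, 1 h; filtration, scintillation count. Screen 25 uM duplicate → conc. series for actives. Readout: decrease in binding vs DMSO control.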
# [13] = target: human Endothelin Receptor Type B (ETB), EDNRB (gene 1910) (UniProt P24530); test: NVS_GPCR_hETB: NovaScreen (NVS) G Protein-Coupled Receptor Assay for human Endothelin Receptor Type B (ETB) (AID 2283267)
# How it was run: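 Human astrocytoma cell membranes; radioligand competitive binding read by filter scintillation counting 4 hours after dosing. Single-concentration duplicate screen at 25 uM, then singleton concentration-response up to 50 uM; loss of signal versus DMSO.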
# D(1A) dopamine receptor (Homo sapiens), sequence (P21728 whole entry, looked up): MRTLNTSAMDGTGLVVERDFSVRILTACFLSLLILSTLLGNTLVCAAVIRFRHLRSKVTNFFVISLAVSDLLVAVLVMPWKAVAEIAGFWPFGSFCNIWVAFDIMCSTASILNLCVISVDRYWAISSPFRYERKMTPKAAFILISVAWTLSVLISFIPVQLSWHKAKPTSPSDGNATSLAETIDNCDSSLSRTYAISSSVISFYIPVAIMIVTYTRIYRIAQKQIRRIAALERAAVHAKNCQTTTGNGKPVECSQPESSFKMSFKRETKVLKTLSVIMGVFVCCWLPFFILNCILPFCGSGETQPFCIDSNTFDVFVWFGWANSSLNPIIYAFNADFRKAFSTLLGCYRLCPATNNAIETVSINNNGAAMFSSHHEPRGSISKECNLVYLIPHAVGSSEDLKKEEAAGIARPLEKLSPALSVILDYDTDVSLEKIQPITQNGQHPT
# human Leukotriene B4 Receptor 1 (LTB4-BLT1), LTB4R (gene 1241), sequence (Q15722 whole entry, looked up): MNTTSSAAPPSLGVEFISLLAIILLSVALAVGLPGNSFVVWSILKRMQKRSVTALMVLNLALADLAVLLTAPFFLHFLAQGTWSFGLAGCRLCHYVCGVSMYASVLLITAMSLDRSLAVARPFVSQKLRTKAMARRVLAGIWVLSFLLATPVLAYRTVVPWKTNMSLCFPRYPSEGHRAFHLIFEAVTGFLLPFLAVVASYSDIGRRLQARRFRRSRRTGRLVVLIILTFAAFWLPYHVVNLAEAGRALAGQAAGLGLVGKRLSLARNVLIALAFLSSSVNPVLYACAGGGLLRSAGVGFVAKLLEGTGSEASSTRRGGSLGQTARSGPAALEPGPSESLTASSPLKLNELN
# human Opioid Receptor Delta 1 (Opiate D1), OPRD1 (gene 4985), sequence (P41143 whole entry, looked up): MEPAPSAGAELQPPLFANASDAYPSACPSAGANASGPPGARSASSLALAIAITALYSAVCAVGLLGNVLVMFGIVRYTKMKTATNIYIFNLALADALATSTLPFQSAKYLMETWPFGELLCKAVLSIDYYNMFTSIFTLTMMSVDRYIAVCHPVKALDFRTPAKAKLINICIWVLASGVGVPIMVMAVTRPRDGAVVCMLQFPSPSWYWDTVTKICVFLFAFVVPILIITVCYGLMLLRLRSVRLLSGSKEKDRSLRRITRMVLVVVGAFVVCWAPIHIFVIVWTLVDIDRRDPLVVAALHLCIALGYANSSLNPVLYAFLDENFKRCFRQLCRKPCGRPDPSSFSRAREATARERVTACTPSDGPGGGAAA
# Muscarinic acetylcholine receptor M1 (Homo sapiens), sequence (P11229 whole entry, looked up): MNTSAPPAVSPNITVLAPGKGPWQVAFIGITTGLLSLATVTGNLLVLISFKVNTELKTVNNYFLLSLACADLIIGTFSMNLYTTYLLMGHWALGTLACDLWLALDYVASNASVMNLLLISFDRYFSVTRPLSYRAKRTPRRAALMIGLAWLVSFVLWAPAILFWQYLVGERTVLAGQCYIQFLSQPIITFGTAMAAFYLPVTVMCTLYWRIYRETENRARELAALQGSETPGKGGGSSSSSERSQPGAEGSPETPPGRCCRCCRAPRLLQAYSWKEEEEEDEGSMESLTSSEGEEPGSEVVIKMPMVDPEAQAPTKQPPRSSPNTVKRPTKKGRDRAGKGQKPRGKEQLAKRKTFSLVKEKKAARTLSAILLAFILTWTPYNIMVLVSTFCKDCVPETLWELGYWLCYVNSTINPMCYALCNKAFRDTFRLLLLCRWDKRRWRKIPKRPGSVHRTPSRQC
# mouse Cholecystokinin, CCK1 Receptor (CCKA), Cckar (gene 12425), sequence (O08786 whole entry, looked up): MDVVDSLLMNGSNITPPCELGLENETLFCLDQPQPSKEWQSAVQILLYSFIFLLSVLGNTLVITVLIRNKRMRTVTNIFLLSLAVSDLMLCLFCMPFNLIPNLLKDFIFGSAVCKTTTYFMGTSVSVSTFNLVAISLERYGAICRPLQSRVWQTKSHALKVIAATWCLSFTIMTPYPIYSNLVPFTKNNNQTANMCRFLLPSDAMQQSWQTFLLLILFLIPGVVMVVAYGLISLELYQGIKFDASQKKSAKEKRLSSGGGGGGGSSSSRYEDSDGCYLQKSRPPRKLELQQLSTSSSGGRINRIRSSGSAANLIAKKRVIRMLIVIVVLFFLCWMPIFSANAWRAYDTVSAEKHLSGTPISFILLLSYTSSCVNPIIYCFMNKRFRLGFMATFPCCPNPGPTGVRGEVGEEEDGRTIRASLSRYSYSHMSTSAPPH
# human Neurokinin, NK2 Receptor, TACR2 (gene 6865), sequence (P21452 whole entry, looked up): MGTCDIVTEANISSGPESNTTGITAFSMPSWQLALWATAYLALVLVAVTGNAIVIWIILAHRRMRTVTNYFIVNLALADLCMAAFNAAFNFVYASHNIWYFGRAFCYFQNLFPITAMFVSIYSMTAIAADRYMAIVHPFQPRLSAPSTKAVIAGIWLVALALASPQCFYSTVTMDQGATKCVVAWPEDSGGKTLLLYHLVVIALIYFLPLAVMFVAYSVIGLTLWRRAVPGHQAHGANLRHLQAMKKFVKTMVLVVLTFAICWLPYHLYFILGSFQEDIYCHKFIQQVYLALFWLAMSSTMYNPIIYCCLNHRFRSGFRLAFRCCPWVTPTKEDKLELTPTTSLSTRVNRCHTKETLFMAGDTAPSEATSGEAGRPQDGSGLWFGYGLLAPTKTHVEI
# human Muscarinic, M4 Receptor, CHRM4 (gene 1132), sequence (P08173 whole entry, looked up): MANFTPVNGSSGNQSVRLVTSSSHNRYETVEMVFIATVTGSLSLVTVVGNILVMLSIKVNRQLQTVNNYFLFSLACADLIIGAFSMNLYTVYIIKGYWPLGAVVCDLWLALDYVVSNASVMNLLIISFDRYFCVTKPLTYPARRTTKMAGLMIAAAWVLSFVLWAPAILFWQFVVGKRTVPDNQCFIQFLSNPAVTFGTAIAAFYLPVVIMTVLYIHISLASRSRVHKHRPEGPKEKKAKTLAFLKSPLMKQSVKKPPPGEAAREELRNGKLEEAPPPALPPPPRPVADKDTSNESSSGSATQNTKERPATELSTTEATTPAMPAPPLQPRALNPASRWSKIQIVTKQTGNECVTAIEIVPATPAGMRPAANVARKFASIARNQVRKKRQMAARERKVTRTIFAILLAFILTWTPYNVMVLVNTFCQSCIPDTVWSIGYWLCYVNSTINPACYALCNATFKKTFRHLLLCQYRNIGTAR
# human Thromboxane A2 Receptor (TXA2), TBXA2R (gene 6915), sequence (P21731 whole entry, looked up): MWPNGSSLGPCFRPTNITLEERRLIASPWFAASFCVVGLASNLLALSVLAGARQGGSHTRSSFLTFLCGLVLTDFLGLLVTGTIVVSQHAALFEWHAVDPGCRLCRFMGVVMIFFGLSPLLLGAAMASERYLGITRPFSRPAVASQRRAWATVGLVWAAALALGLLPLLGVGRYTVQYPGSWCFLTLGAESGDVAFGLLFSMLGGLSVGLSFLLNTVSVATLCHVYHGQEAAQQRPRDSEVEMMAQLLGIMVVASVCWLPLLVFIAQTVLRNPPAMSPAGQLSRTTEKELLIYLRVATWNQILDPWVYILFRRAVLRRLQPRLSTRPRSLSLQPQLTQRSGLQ
# Muscarinic acetylcholine receptor M3 (Homo sapiens), sequence (P20309 whole entry, looked up): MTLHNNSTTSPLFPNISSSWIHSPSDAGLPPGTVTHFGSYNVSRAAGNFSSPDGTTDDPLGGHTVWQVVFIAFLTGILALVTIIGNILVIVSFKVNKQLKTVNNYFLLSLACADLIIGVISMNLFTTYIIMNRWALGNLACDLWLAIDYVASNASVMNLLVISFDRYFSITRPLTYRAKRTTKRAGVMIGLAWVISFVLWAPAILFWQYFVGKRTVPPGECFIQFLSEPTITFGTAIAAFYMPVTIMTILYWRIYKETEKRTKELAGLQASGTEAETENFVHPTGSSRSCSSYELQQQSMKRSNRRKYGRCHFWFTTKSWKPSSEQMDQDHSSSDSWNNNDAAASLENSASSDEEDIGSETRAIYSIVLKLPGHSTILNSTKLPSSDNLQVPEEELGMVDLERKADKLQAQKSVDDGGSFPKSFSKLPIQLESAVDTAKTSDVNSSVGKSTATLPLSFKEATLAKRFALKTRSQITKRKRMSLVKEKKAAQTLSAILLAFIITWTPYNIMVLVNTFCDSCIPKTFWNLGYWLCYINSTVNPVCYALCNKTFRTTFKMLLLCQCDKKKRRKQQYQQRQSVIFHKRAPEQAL
# Neuropeptide Y receptor type 2 (Homo sapiens), sequence (P49146 whole entry, looked up): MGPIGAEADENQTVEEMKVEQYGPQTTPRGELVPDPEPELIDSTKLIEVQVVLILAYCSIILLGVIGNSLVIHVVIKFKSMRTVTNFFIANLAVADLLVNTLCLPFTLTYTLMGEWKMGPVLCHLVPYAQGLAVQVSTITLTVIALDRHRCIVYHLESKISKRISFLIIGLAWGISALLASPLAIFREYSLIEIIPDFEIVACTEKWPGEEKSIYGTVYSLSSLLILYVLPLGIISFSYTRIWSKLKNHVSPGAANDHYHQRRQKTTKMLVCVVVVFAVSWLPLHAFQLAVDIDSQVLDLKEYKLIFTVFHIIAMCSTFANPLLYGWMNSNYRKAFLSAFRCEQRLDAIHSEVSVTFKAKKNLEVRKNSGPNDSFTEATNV
# human Endothelin Receptor Type B (ETB), EDNRB (gene 1910), sequence (P24530 whole entry, looked up): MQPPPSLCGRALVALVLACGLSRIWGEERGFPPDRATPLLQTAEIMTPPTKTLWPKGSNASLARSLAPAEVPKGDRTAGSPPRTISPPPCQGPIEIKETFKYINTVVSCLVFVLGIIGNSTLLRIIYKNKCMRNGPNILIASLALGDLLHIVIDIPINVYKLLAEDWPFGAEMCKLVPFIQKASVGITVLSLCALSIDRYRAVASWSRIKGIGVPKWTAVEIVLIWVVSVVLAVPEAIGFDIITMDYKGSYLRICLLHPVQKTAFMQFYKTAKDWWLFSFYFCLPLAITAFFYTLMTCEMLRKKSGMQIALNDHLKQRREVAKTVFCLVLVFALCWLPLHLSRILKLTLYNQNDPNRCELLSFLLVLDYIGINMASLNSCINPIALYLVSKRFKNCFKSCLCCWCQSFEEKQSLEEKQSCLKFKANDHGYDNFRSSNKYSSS
smiles,measurement,setting,value
CCOC1Oc2ccc(OS(C)(=O)=O)cc2C1(C)C (stereo not drawn),outcome,[1],inactive
O=C(O)CCCOc1ccc(Cl)cc1Cl,outcome,[2],inactive
same,AC50,[3],15.8 µM (active)
Oc1cc(Cl)ccc1Oc1ccc(Cl)cc1Cl,AC50,[4],25 µM (active)
same,outcome,[4],inactive
same,outcome,[5],inactive
same,AC50,[6],25.5 µM (active)
same,AC50,[7],10.7 µM (active) and 25.5 µM (active) and 9.39 µM (active)
same,outcome,[7],inactive
same,AC50,[8],25.5 µM (active) and 38.4 µM (active)
same,outcome,[8],inactive
[2H]C1([2H])[n+]2ccccc2-c2cccc[n+]2C1([2H])[2H],AC50,[2],12.9 µM (active)
same,AC50,[9],4.96 µM (active)
same,outcome,[3],inactive
O=C(O)C(F)(F)C(F)(F)C(F)(F)C(F)(F)C(F)(F)C(F)(F)C(F)(F)F,AC50,[10],35.2 µM (active)
same,outcome,[1],inactive
same,outcome,[6],inactive
same,outcome,[7],inactive
same,AC50,[11],9.44 µM (active)
same,outcome,[11],inactive
COP(=O)(OC)OC=C(Cl)Cl,outcome,[3],inactive
CCS(=O)(=O)c1cccnc1S(=O)(=O)NC(=O)Nc1nc(OC)cc(OC)n1,outcome,[3],inactive
O=C(Nc1ccccc1)Nc1cnns1,outcome,[3],inactive
N#Cc1c(Cl)c(Cl)c(Cl)c(C#N)c1Cl,AC50,[4],15.5 µM (active)
CCc1ccc(C(=O)NN(C(=O)c2cc(C)cc(C)c2)C(C)(C)C)cc1,outcome,[2],inactive
same,outcome,[10],inactive
same,AC50,[9],0.194 µM (active)
same,AC50,[12],0.152 µM (active)
same,outcome,[5],inactive
CCOCN(C(=O)CCl)c1c(C)cccc1CC,outcome,[5],inactive
same,AC50,[3],15.2 µM (active)
CCCN(CCOc1c(Cl)cc(Cl)cc1Cl)C(=O)n1ccnc1,outcome,[10],inactive
same,outcome,[6],inactive
same,outcome,[7],inactive
same,AC50,[8],10.5 µM (active)
CC(C)N(C(=O)COc1nnc(C(F)(F)F)s1)c1ccc(F)cc1,outcome,[2],inactive
O=C1c2ccccc2C(=O)N1SC(Cl)(Cl)Cl,outcome,[13],inactive
same,AC50,[4],13.3 µM (active)
